Measured values taken from PubChem BioAssay AID1159580 (chemical genetic matrix, 2015).
Screen size: about 5,500 compounds; about 2,000 (36%) were called active. Roughly 18% stayed inconclusive and do not appear here. No stated cut-off is given here; in the data, active means normalized growth mostly below about 0.91 (no sharp cut-off); inconclusive means no clear call, values can overlap the other calls; inactive means mostly above about 0.92. This is one part of the list.

Assay: chemical genetic growth profiling, strain panel (AID 1159580);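 further: tested at 20 µM; growth read once vehicle control cultures reached saturation at 30 °C; 1 = growth at the plate median or of vehicle wells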
Details: growth OD

Measured: normalized growth

CC(=O)NCc1c(I)c(NC(C)=O)c(I)c(C(=O)O)c1I
inactive: S. cerevisiae deletion strains, locus YJR075W, strain HOC1, stronger effect = lower value 1.01 | S. cerevisiae deletion strains, locus YKL009W, strain mrt4, stronger effect = lower value 1.1 | S. cerevisiae deletion strains, locus YKL068W, stronger effect = lower value 0.977 | S. cerevisiae deletion strains, locus YKL085W, strain MDH1 (second series), stronger effect = lower value 1.01 | S. cerevisiae deletion strains, locus YKL085W, strain MDH1, stronger effect = lower value 1.01 | S. cerevisiae deletion strains, locus YKL160W, strain elf1, stronger effect = lower value 0.981 | S. cerevisiae deletion strains, locus YKL190W, strain CNB1, stronger effect = lower value 0.997 | S. cerevisiae deletion strains, locus YKR001C, strain vps1, stronger effect = lower value 1 | S. cerevisiae deletion strains, locus YKR026C, strain gcn3, stronger effect = lower value 0.994 | S. cerevisiae deletion strains, locus YKR091W, strain srl3, stronger effect = lower value 0.998 | S. cerevisiae deletion strains, locus YLL001W, strain dnm1, stronger effect = lower value 0.999 | S. cerevisiae deletion strains, locus YLL026W, stronger effect = lower value 0.991 | S. cerevisiae deletion strains, locus YLL041C, strain sdh2, stronger effect = lower value 0.995 | S. cerevisiae deletion strains, locus YLR027C, strain aat2, stronger effect = lower value 1 | S. cerevisiae deletion strains, locus YLR039C, strain RIC1, stronger effect = lower value 1 | S. cerevisiae deletion strains, locus YLR058C, strain SHM2, stronger effect = lower value 0.999 | S. cerevisiae deletion strains, locus YLR102C, strain apc9, stronger effect = lower value 0.993 | S. cerevisiae deletion strains, locus YLR113W, strain HOG1, stronger effect = lower value 1.02 | S. cerevisiae deletion strains, locus YLR221C, strain rsa3, stronger effect = lower value 0.992 | S. cerevisiae deletion strains, locus YLR258W, strain gsy2, stronger effect = lower value 1 | S. cerevisiae deletion strains, locus YLR262C, strain YPT6 (second series), stronger effect = lower value 1 | S. cerevisiae deletion strains, locus YLR262C, strain YPT6, stronger effect = lower value 0.991 | S. cerevisiae deletion strains, locus YLR268W, strain sec22, stronger effect = lower value 0.97 | S. cerevisiae deletion strains, locus YLR320W, strain mms22, stronger effect = lower value 0.978 | S. cerevisiae deletion strains, locus YLR330W, strain CHS5, stronger effect = lower value 0.992 | S. cerevisiae deletion strains, locus YLR342W, strain FKS1 (second series), stronger effect = lower value 1.04 | S. cerevisiae deletion strains, locus YLR342W, strain FKS1, stronger effect = lower value 0.999 | S. cerevisiae deletion strains, locus YLR357W, strain rsc2, stronger effect = lower value 1.01 | S. cerevisiae deletion strains, locus YLR370C, strain arc18, stronger effect = lower value 1 | S. cerevisiae deletion strains, locus YLR371W, strain rom2, stronger effect = lower value 0.99 | S. cerevisiae deletion strains, locus YLR384C, strain iki3, stronger effect = lower value 0.987 | S. cerevisiae deletion strains, locus YLR418C, strain cdc73, stronger effect = lower value 1.02 | S. cerevisiae deletion strains, locus YML016C, strain PPZ1, stronger effect = lower value 1 | S. cerevisiae deletion strains, locus YML032C, strain rad52, stronger effect = lower value 0.998 | S. cerevisiae deletion strains, locus YML120C, strain ndi1, stronger effect = lower value 0.994 | S. cerevisiae deletion strains, locus YML124C, strain tub3, stronger effect = lower value 1 | S. cerevisiae deletion strains, locus YMR058W, strain fet3, stronger effect = lower value 0.995 | S. cerevisiae deletion strains, locus YMR078C, strain ctf18, stronger effect = lower value 0.984 | S. cerevisiae deletion strains, locus YMR125W, strain sto1, stronger effect = lower value 1.02 | S. cerevisiae deletion strains, locus YMR129W, stronger effect = lower value 1 | S. cerevisiae deletion strains, locus YMR205C, strain PFK2, stronger effect = lower value 1.01 | S. cerevisiae deletion strains, locus YMR223W, strain ubp8, stronger effect = lower value 1.02 | S. cerevisiae deletion strains, locus YMR231W, strain pep5, stronger effect = lower value 0.991 | S. cerevisiae deletion strains, locus YMR263W, strain SAP30, stronger effect = lower value 0.987 | S. cerevisiae deletion strains, locus YMR307W, strain GAS1, stronger effect = lower value 1.08 | S. cerevisiae deletion strains, locus YNL067W, strain RPL9B, stronger effect = lower value 0.987 | S. cerevisiae deletion strains, locus YNL071W, strain lat1, stronger effect = lower value 1 | S. cerevisiae deletion strains, locus YNL128W, strain TEP1, stronger effect = lower value 0.988 | S. cerevisiae deletion strains, locus YNL153C, strain GIM3, stronger effect = lower value 0.999 | S. cerevisiae deletion strains, locus YNL183C, strain NPR1, stronger effect = lower value 0.963 | S. cerevisiae deletion strains, locus YNL209W, strain ssb2, stronger effect = lower value 1 | S. cerevisiae deletion strains, locus YNL233W, strain BNI4, stronger effect = lower value 1.01 | S. cerevisiae deletion strains, locus YNL248C, strain rpa49, stronger effect = lower value 0.996 | S. cerevisiae deletion strains, locus YNL250W, strain rad50, stronger effect = lower value 0.99 | S. cerevisiae deletion strains, locus YNL271C, strain bni1, stronger effect = lower value 0.989 | S. cerevisiae deletion strains, locus YNL298W, strain CLA4, stronger effect = lower value 0.995 | S. cerevisiae deletion strains, locus YNL307C, strain MCK1, stronger effect = lower value 0.997 | S. cerevisiae deletion strains, locus YNL322C, strain KRE1 (second series), stronger effect = lower value 0.989 | S. cerevisiae deletion strains, locus YNL322C, strain KRE1, stronger effect = lower value 0.994 | S. cerevisiae deletion strains, locus YNR049C, strain mso1, stronger effect = lower value 0.996 | S. cerevisiae deletion strains, locus YNR052C, strain pop2, stronger effect = lower value 0.978 | S. cerevisiae deletion strains, locus YOL006C, strain TOP1, stronger effect = lower value 0.981 | S. cerevisiae deletion strains, locus YOL012C, strain htz1 0.964 | S. cerevisiae deletion strains, locus YOL147C, strain pex11, stronger effect = lower value 0.995 | S. cerevisiae deletion strains, locus YOR001W, strain rrp6, stronger effect = lower value 1.01 | S. cerevisiae deletion strains, locus YOR061W, strain CKA2, stronger effect = lower value 1 | S. cerevisiae deletion strains, locus YOR069W, strain VPS5, stronger effect = lower value 0.998 | S. cerevisiae deletion strains, locus YOR070C, strain gyp1, stronger effect = lower value 0.998 | S. cerevisiae deletion strains, locus YOR080W, strain dia2, stronger effect = lower value 0.995 | S. cerevisiae deletion strains, locus YOR083W, strain WHI5, stronger effect = lower value 0.983 | S. cerevisiae deletion strains, locus YOR106W, strain vam3, stronger effect = lower value 0.979 | S. cerevisiae deletion strains, locus YOR136W, strain idh2, stronger effect = lower value 0.999 | S. cerevisiae deletion strains, locus YOR144C, strain elg1, stronger effect = lower value 0.984 | S. cerevisiae deletion strains, locus YOR184W, strain ser1, stronger effect = lower value 0.995 | S. cerevisiae deletion strains, locus YOR231W, strain MKK1, stronger effect = lower value 1.03 | S. cerevisiae deletion strains, locus YOR265W, strain rbl2, stronger effect = lower value 0.994 | S. cerevisiae deletion strains, locus YOR270C, strain vph1, stronger effect = lower value 1.02 | S. cerevisiae deletion strains, locus YOR290C, strain snf2, stronger effect = lower value 1.01 | S. cerevisiae deletion strains, locus YOR316C, strain cot1, stronger effect = lower value 0.986 | S. cerevisiae deletion strains, locus YPL051W, strain arl3, stronger effect = lower value 0.997 | S. cerevisiae deletion strains, locus YPL055C, strain LGE1, stronger effect = lower value 0.984 | S. cerevisiae deletion strains, locus YPL078C, strain atp4, stronger effect = lower value 1 | S. cerevisiae deletion strains, locus YPL106C, strain sse1, stronger effect = lower value 0.993 | S. cerevisiae deletion strains, locus YPL240C, strain hsp82, stronger effect = lower value 0.98 | S. cerevisiae deletion strains, locus YPL241C, strain CIN2, stronger effect = lower value 1 | S. cerevisiae deletion strains, locus YPL256C, strain CLN2, stronger effect = lower value 1.01 | S. cerevisiae deletion strains, locus YPR119W, strain clb2, stronger effect = lower value 0.999 | S. cerevisiae deletion strains, locus YPR141C, strain kar3, stronger effect = lower value 0.986 | S. cerevisiae deletion strains, locus YPR163C, strain tif3, stronger effect = lower value 1 | S. cerevisiae deletion strains, locus YPR167C, strain met16, stronger effect = lower value 0.985 | S. cerevisiae deletion strains, strain wtn01, stronger effect = lower value 0.989 | S. cerevisiae strains, strain wild type, stronger effect = lower value 1
